High-throughput results (PubChem)
The full list was thinned out, with hits kept by preference.
ST2 inh = inhibitors of human ST2 (IL1RL1) binding to IL-33, primary screen, biochemical, AlphaLISA | Interleukin-1 receptor-like 1 (Homo sapiens), Q01638 | AlphaLISA ST2-Fc/biotin-IL-33 interaction, 1 h | inhibition, % for hits at 17 µM | 78,000 tested, 2.3% active; in the data active means inhibition above about 30%
Target sequence (Q01638 whole entry, looked up): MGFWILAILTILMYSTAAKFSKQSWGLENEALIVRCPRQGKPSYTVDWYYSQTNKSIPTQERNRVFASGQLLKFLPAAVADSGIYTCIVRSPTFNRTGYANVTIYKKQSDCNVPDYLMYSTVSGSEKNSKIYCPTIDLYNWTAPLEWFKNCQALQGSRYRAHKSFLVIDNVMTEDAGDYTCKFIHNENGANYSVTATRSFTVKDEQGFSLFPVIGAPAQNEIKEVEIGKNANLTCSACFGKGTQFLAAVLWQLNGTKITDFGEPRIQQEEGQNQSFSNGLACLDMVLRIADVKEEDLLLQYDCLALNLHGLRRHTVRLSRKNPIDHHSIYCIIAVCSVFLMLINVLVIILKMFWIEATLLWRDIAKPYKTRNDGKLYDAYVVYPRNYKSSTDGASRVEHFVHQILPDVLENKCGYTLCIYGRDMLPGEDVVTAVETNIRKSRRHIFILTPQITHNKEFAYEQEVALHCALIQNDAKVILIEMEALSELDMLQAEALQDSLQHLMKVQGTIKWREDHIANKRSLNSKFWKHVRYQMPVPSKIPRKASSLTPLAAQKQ
Numbers stand for hits; i = inactive; ! = repeats disagree.

SMILES	ST2 inh
CCCCCC(=O)Nc1nnc(Cc2ccc(OC)c(OC)c2)s1	i
Cc1ccc(C(NC(=O)CN2C(=O)c3ccccc3C2=O)c2ccccc2)cc1 (configuration not stated)	i
Cn1c(=O)c2c(nc(N3CCOCC3)n2Cc2c(F)cccc2Cl)n(C)c1=O	37%
O=C1C(=Cc2ccc(-c3ccc(F)cc3)o2)C(=O)c2ccccc21	i
CCOc1ccc(-n2c(-c3ccco3)nc3c(cnn3-c3ccc(F)cc3)c2=O)cc1	33%
O=C(Nc1ccc2c(c1)OCCO2)c1cc2cc(Br)ccc2oc1=O	i
CC(=O)Nc1nc(-c2ccc(Cl)c(Cl)c2)nc2c1c(=O)oc1ccccc12	i
CN1C[C@@H](NS(=O)(=O)c2ccc(Cl)cc2)C[C@H]1c1nc(-c2ccccc2)no1	i
COc1ccc(C(=O)Nc2ncc(S(=O)(=O)c3ccc([N+](=O)[O-])cc3)s2)cc1OC	i
COc1cc2c(cc1OC)C(C(=O)NC1CCCCCC1)C(c1cccs1)N(C)C2=O (configuration not stated)	i
CCc1cc2c(=O)c(-c3nc4ccccc4s3)coc2cc1OC	i
O=C(CCS(=O)(=O)c1ccc(Br)s1)NCc1ccc(F)cc1	i
O=C(C[C@@H]1O[C@H](CNC(=O)Nc2cccc(F)c2)[C@@H](O)[C@H]1O)NC1CC1	i
COc1ccc(CC(=O)Nc2ccc(I)cc2)cc1	i
Cc1ncsc1CCC(=O)NC(C)c1ccccc1-n1cccn1 (configuration not stated)	i
CCC(Sc1nc(C)cc(C)n1)C(=O)Nc1cc(C)on1 (configuration not stated)	i
O=C(O)c1c(NC(=O)c2cccc3ccccc23)sc2c1CCCC2	i
O=C(NCCn1cc(SCC(=O)N2CCc3ccccc32)c2ccccc21)c1ccccc1F	i
O=C(Nc1cccc(Cl)c1)c1cccs1	i
CC1(C)CC(=O)C2=C(C1)Nc1ccccc1N(C(=O)Cc1ccc(Cl)cc1)C2c1ccco1 (configuration not stated)	i
Cc1cccc(-n2ncc3c(Nc4ccc(F)cc4)ncnc32)c1	i
N#C/C(=C/C=C/c1ccccc1)c1nc(-c2ccc(F)cc2)cs1	40%
COc1ccc2nc(SCc3ccc(C)cc3)[nH]c2c1	i
COc1ccc2oc(=Nc3ccc(C(F)(F)F)cc3)c(C(=O)NC(C)=O)cc2c1	i
Cc1cc2c(cc1O)NC(=O)CC2c1ccc(CN(C)S(C)(=O)=O)o1 (configuration not stated)	i
SMILES	ST2 inh
Cn1c(=O)[nH]c(=O)c2c1nc(N1CCCCC1)n2CCSc1nc2ccccc2s1	i
CN1C(=O)S/C(=C/c2ccccc2OCc2ccc(C(=O)O)cc2)C1=O	i
COc1ccc2nc(N3CCC(C(=O)NCCCN4CC(C)CC(C)C4)CC3)sc2c1 (configuration not stated)	i
O=C1Nc2ccc(Br)cc2C(=O)N2CCN(C(=O)c3ccccc3)C[C@H]12	i
Cn1c(=O)c2c(nc(NCc3cccnc3)n2Cc2cccc3ccccc23)n(C)c1=O	30.0%
CC(C)Oc1cccc(C(=O)C2CCCN(Cc3ccc(C#CC(C)(C)O)s3)C2)c1 (configuration not stated)	i
COc1ccc(-n2c(N)c(C#N)c3nc4ccccc4nc32)cc1	i
Cc1ccc(Cl)cc1N1CCN(S(=O)(=O)c2ccc3c(c2)CCC(=O)N3)CC1	i
Cc1onc(-c2ccccc2)c1C(=O)Nc1cccc(NC(=O)c2c(-c3ccccc3)noc2C)n1	i
COc1cc(-c2cc(=O)c3ccccc3o2)ccc1O	i
CC(=O)Nc1sc2c(c1C#N)CCCC2	i
COc1cc(OC)c(OC)cc1CN1CCN(c2ccc(F)cc2)CC1	i
NC(=O)[C@H](Cc1ccc(O)cc1)NC(=O)C1=C[C@@H](NC(=O)c2cnccn2)[C@@H](O)[C@H](O)C1	44%
Cc1cc(S(=O)(=O)N2CCN(S(=O)(=O)c3ccc(Cl)c(C)c3)CC2)ccc1Cl	i
CC(=O)NC(=O)c1cc2cc(Br)ccc2oc1=Nc1ccc(C#N)cc1	32%
COc1ccc(-c2cc(=O)c3cc(Br)ccc3o2)cc1OC	31%
CCNc1ccc(Cl)cc1[N+](=O)[O-]	31%
O=C(CCc1ccccc1)Nc1ccc(Cl)c(N2CCCS2(=O)=O)c1	i
Clc1cccc2c3c([nH]c12)CCN(Cc1ccccc1)C3	i
COc1cc(OC)c(OC)cc1CN1CCC(CCC(=O)NCC2CCCO2)CC1 (configuration not stated)	i
COCc1c(C(=O)NCc2ccc3c(c2)CCCN3C)cnn1-c1ncc(C)c(-c2cccs2)n1	39.0%
O=C(NCc1cccnc1)C1CCC(=O)N1Cc1ccc(F)cc1 (configuration not stated)	i
C=CCOc1nc2c(c(=O)n(C)c(=O)n2C)n1C	i
CC(C)Cn1nc(C(=O)NC2CCCC2)c2c1CCN(C(=O)C(C)C)C2	i
CCc1ccc(CN2C(=O)CCC2(C)C(=O)NC2CCCCC2)cc1 (configuration not stated)	i
SMILES	ST2 inh
O=[N+]([O-])c1ccc(Cl)c(N=Cc2ccc(Br)c([N+](=O)[O-])c2)c1	i
COc1cc(CC(=O)O)c([N+](=O)[O-])cc1OC	i
COc1cc(C(=O)N2CCN(Cc3ccccc3Cl)CC2)cc(OC)c1OC	i
COc1ccc2cc3cc(C(=O)Nc4ccc(OC)c(Cl)c4)sc3nc2c1	38%
Cc1cccc(C(=O)Nc2ccc(C)c(OCc3cc(=O)n4cccc(C)c4n3)c2)c1	33%
O=C(COCc1ccccc1)NCc1cnn2ccccc12	i
